Most compounds without a hit are left out; they make up all but 3.1% or so of the library.
p53null 32C tox = kills p53 null cells at the permissive temperature. H1299-neo p53 null cells, ATP luminescence, 24 h, 32C. Potency, µM (highest dose often 46.1 µM), usual class: cytotoxic. 0.62% of 55,000 active; further: nearly all actives have a fitted effect of over 55% in size
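We seeded p53-null H1299-neo cells, incubated them overnight at 37C, and added compounds across a range up to 46 uM. After 24 hours at 32C, ATP reagent was applied for 20 min at room temperature and luminescence recorded.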
PMP22 txn = modulates PMP22 transcription in S16 Schwann cells; S16 Pmp22-F2sN Schwann cells, FLuc/NLuc coincidence luminescence, 24 h; Potency, µM (series often up to 57.5 µM), most hits filed as inhibitors; 2% of 43,000 active; AID 1508649; active means clear falling dose curves in both reporters; inconclusive means both reporters move, but less clearly or upward; inactive means either reporter flat; the % is the NLuc reporter signal
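S16(c9) Schwann cells with FLuc/NLuc coincidence reporter in the Pmp22 3' UTR; compounds pin-transferred, 24 h at 37C. Dual-luciferase read: FLuc first, then NLuc after Stop&Glo, each 10 min at room temperature.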
OvCa metastasis = ovarian cancer metastasis inhibition, 3D TME model; Potency, µM (top dose mostly 45.8 µM), usual class: inhibitors; SKOV3ip1-GFP adhesion/invasion on 3D omental model, fluorescence; 0.1% of 46,000 active; further: nearly all actives have a fitted effect of over 65% in size
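A 3D layer of primary human omental fibroblasts, mesothelial cells, fibronectin and collagen I, grown 48 hr, received SKOV3ip1-GFP cells in serum-free medium plus compounds at 0.36-46 umol/L. After 2 hr RT and 16 hr 37 C, fixed adherent GFP cells were counted; normalized to DMSO and tomatine.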
pS6 MEF inh = inhibitors of mTORC1 signaling in Tsc2-/- p53-/- MEF cells. Tsc2-/- p53-/- MEF, phospho-rpS6 immunofluorescence/PI, 24 h. Potency, µM (series often up to 38.3 µM), usual class: inhibitors. 0.78% of 44,000 active. AID 493208; further: nearly all actives have a fitted effect of over 50% in size
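Cell-based qHTS: Tsc2-/- p53-/- MEF, 24 h cpd, 37 °C; fix/perm, anti-phospho-S6 Alexa-488 + PI; Acumen 488 nm scan; pS6/PI ratio, % positive cells; rapamycin 7.5 nM = inhibition ref; PI count = viability.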
p53null 39C kill = p53 null cell cytotoxicity, nonpermissive temperature; H1299 p53-null (neo) cells, 39C, ATPlite viability, 24 h; Potency, µM (titrated, usually from 46.1 µM), actives largely listed as cytotoxic; 0.97% of 55,000 active; further: nearly all actives have a fitted effect of over 50% in size
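H1299 lung cancer cells, p53-null (H1299-neo) or expressing p53 A138V (H1299-p53A138V), were plated overnight at 37C, then exposed to compounds at up to 46 uM for 24 hr at 39C. Viability was read by ATP-based luminescence.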
S16 viability = cytotoxicity in S16 Pmp22-F2sN Schwann cells; S16 Pmp22-F2sN Schwann cells viability, CellTiter-Glo, 24 h; Potency, µM (top dose mostly 57.5 µM), actives largely listed as cytotoxic; 0.48% of 43,000 active; further: nearly all actives have a fitted effect of over 65% in size
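Seed 500-1,000 S16 Pmp22-F2sN cells per well in phenol-red-free DMEM with 10% heat-inactivated FBS; pin-add 23 nL compound; incubate 24 h at 37C; add CellTiter-Glo, wait 15 min protected from light; read luminescence.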
NLuc sat counter = NanoLuc enzyme inhibition artifact for PMP22 screen; Potency, µM (doses to about 57.5 µM), actives largely listed as inhibitors; shares compounds with PMP22 txn; 4% of 690 active; Secreted NLuc enzyme (filtered S16 cell medium), Nano-Glo luminescence
NLuc Km counter = inhibits NanoLuc under Km conditions, PMP22 counter-screen; shares compounds with PMP22 txn; secreted NLuc enzyme, coelenterazine luminescence, Km conditions; Potency, µM (titrated, usually from 57.5 µM), most hits filed as inhibitors; 5% of 690 active
FLuc ctr PMP22 = counter-screen for PMP22 expression modulators: firefly luciferase inhibition; shares compounds with PMP22 txn; purified P. pyralis FLuc, luminescence, 10 min; Potency, µM (highest dose often 57.5 µM), hits mostly inhibitors; 690 tested, under 10 active; AID 1508640
Target sequence (P08659 whole entry, looked up): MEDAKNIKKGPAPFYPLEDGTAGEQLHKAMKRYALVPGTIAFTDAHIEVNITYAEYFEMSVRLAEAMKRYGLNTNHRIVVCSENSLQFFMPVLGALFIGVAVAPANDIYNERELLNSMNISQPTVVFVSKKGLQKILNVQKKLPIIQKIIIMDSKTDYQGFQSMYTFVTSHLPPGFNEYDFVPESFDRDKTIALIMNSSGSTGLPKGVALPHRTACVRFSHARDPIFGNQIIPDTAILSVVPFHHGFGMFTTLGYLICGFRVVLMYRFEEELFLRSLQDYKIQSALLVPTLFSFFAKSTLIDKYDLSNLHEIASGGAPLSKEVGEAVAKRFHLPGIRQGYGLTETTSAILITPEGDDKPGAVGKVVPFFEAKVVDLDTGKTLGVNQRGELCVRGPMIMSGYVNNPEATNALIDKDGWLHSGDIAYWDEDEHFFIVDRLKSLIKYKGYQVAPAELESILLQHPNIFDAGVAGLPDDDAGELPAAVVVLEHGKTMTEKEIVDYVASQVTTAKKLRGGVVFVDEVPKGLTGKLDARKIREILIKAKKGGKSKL
S16 viab conf = confirmation of cytotoxicity in S16 Pmp22-F2sN Schwann cells (luciferase reporters placed in the Pmp22 gene); shares compounds with PMP22 txn; AID 1508641; 7% of 690 active; Potency, µM (doses to about 57.5 µM), hits mostly cytotoxic; S16 Schwann cells viability, CellTiter-Glo ATP luminescence, 24 h
PMP22 txn cnf = confirmation of modulators of PMP22 gene transcription in S16 cells. Potency, µM (highest dose often 57.5 µM), hits mostly inhibitors. S16 Schwann cells Pmp22-F2sN, dual luciferase, 24 h. shares compounds with PMP22 txn. AID 1508646. 22% of 690 active; active means clear falling dose curves in both reporters; inconclusive means both reporters move, but less clearly or upward; inactive means either reporter flat; the % is the FLuc reporter signal
PMP22 HiBiT cnf = confirmation of modulators of rat PMP22 protein expression | shares compounds with PMP22 txn | S16 Schwann cells Pmp22-HiBiT, luminescence, 48 h | Potency, µM (doses to about 27.9 µM), most hits filed as inhibitors | 95 tested, under 10 active | AID 1508647
Target sequence (P25094 whole entry, looked up): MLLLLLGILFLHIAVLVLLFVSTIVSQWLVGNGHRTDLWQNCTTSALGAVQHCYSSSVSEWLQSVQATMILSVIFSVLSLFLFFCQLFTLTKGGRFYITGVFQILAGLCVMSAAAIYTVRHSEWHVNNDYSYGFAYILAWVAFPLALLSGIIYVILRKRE
Numbers stand for hits; . = inactive; ? = inconclusive; / = no result shown. Unless noted, the call rests on the fitted dose curve; in most records, active means well fitted curve in the direction sought with a large enough effect; inconclusive means small, poorly fitted or top-dose-only effect, or another doubt; inactive means no such curve, though single readings can be large; an effect the other way counts as inactive or inconclusive.

SMILES	p53null 32C tox	PMP22 txn	OvCa metastasis	pS6 MEF inh	p53null 39C kill	S16 viability	NLuc sat counter	NLuc Km counter	FLuc ctr PMP22	S16 viab conf	PMP22 txn cnf	others
Cc1ccc(-n2nc(C(C)(C)C)cc2NC(=O)Nc2ccc(OCCN3CCOCC3)c3ccccc23)cc1	/	/	.	/	/	/	/	/	/	/	/
COc1cccc(C2=CC(c3ccccc3F)n3ncc(C(=O)Nc4ccc(C)cc4)c3N2)c1 (stereo unspecified)	.	?	.	.	.	?	/	/	/	/	/
COc1ccc(Cn2c(SCC(=O)NCc3ccccc3)nc3ccccc32)cc1	.	?	.	.	.	?	/	/	/	/	/
COc1ccc(CNc2ncnc3c2cnn3-c2ccc(C)c(C)c2)cc1	.	?	.	.	.	.	/	/	/	/	/
Cc1ccc(NC(=O)CSc2nc(-c3ccco3)cc(C(F)(F)F)n2)cc1	.	2.15µM	.	?	.	.	.	.	.	.	.
COc1ccc(-c2nc3c(C#N)c[nH]n3c2NC2CCCC2)cc1	.	15µM	.	.	.	22.4µM	?	?	.	.	?
Cc1cccc(C)c1NC(=O)CSc1nc(-c2cccs2)cc(C(F)(F)F)n1	.	.	.	?	.	.	/	/	/	/	/
COCCCNC(=O)c1ccc2c(c1)N=C(C)c1c(C)ccc(C)c1S2	.	0.089µM	?	.	?	.	.	?	.	.	0.31µM	PMP22 HiBiT cnf=?
O=C(NCCc1csc(-c2ccc(F)cc2)n1)c1c(F)cccc1Cl	.	?	.	.	.	.	?	?	?	.	.
O=C(c1ccc(Nc2nc3ccccc3n3nnnc23)cc1)N1CCN(c2cccc(C(F)(F)F)c2)CC1	.	?	.	.	.	?	/	/	/	/	/
COc1cc2c(cc1OC)CN(CCc1ccc(NC(=O)c3cccc4c(=O)c5cccc(OC)c5[nH]c34)cc1)CC2	/	/	.	/	/	/	/	/	/	/	/
Cc1ccc(Cl)cc1N1CCN(CCCNc2ncnc3onc(-c4ccc(Cl)cc4)c23)CC1	.	14.2µM	.	.	.	.	.	.	.	.	?
CCN1CCN(c2ccc(NS(=O)(=O)c3c(C)nc4sccn4c3=O)cc2Cl)CC1	.	8.91µM	.	.	.	.	.	.	.	?	.
Cc1n[nH]c(C)c1Cc1sc2c(c1C(=O)N1C[C@H](O)CO1)c(=O)n(C)c(=O)n2CC(C)C	/	/	.	/	/	/	/	/	/	/	/
CCn1cc(C(=O)NCCc2ccc(OC)c(OC)c2)c(=O)c2cc(S(=O)(=O)N3CCCCCC3)ccc21	.	?	.	.	.	?	?	?	.	.	.
CCn1c(=O)c2cc(C(=O)NC3CCC(C)CC3)sc2c2ccccc21 (stereo unspecified)	.	17µM	.	.	.	?	?	.	.	.	.
Cc1cc(-c2ncc(CC(=O)Nc3ccc(-c4cnccn4)cn3)cc2C)ccn1	/	/	.	/	/	/	/	/	/	/	/
CN(C)CCN(Cc1ccco1)C(=O)c1cc2c(s1)-c1ccccc1OC2	.	17µM	?	5.2µM	?	?	.	.	.	?	?
COc1ccccc1N1CCN(CCCNC(=O)c2nnc(Cc3c(F)cccc3Cl)o2)CC1	.	13µM	.	.	.	.	.	.	.	.	.
Cc1ccc(NC(=O)c2cccc(C(C)(C)C#N)c2)cc1Nc1ccc2ncn(C)c(=O)c2c1	/	/	.	/	/	/	/	/	/	/	/
CN(c1ccccc1)C(CNS(=O)(=O)c1ccccc1)c1ccccc1 (stereo unspecified)	.	?	.	.	?	.	/	/	/	/	/
CCN(CC)CCCNC(=O)c1nn(-c2ccc(C)cc2)c(=O)c2c1c1ccccc1n2C	.	?	.	?	.	?	/	/	/	/	/
Cc1ccc(S(=O)(=O)c2nnn3c2nc(N2CCOCC2)c2sccc23)cc1C	.	13µM	.	.	.	.	?	.	.	.	.
O=C(C=Cc1cccc(S(=O)(=O)Nc2ccccc2)c1)NO	/	/	.	/	/	/	/	/	/	/	/
Cc1cc(OCCCS(C)(=O)=O)cc(C)c1-c1cccc(COc2ccc3c(c2)OC[C@H]3CC(=O)O)c1	/	/	.	/	/	/	/	/	/	/	/
SMILES	p53null 32C tox	PMP22 txn	OvCa metastasis	pS6 MEF inh	p53null 39C kill	S16 viability	NLuc sat counter	NLuc Km counter	FLuc ctr PMP22	S16 viab conf	PMP22 txn cnf	others
CCC(=O)C1=C(c2cccc([N+](=O)[O-])c2)N(C(=O)CC)n2c(nnc2C2CCCCC2)S1	.	8.4µM	?	.	.	?	.	.	.	.	11µM	PMP22 HiBiT cnf=?
CCOc1ccccc1NC(=O)C(=O)NCCc1sc(-c2cccc(F)c2)nc1C	.	?	.	.	.	.	.	.	.	.	?
CCN(CC)S(=O)(=O)c1ccc2c(c1)N(CC(=O)NCCCN1CCN(c3cc(Cl)ccc3C)CC1)C(=O)CO2	?	20µM	.	?	?	?	.	.	.	?	?
CCCCS(=O)(=O)c1nc(-c2ccc(Br)cc2)cc(-c2ccccc2)c1C#N	.	6.8µM	.	5.2µM	.	?	.	.	.	.	9.3µM	PMP22 HiBiT cnf=.
CCSc1oc(-c2cccs2)nc1S(=O)(=O)c1ccccc1	.	/	/	/	.	/	/	/	/	/	/
COC(=O)CN1C(=O)C(O)(CC(=O)c2ccc(F)cc2)c2ccccc21 (stereo unspecified)	.	.	.	?	.	?	/	/	/	/	/
Cc1c2cnn(CC(=O)NCc3ccccc3)c(=O)c2c(C)n1Cc1cccc(Cl)c1	.	12.9µM	.	?	?	.	.	.	.	.	?
CCS(=O)(=O)c1ncc(Cl)c(C(=O)Nc2c(C(=O)c3ccc(C)cc3)oc3ccccc23)n1	.	2.12µM	.	.	.	?	.	?	.	?	9.27µM	PMP22 HiBiT cnf=.
CCN(CC)CCn1c2c(c(SCC(=O)Nc3cccc(C(F)(F)F)c3)nc1=O)CCC2	.	16µM	.	.	.	.	.	.	.	.	?
C#CCN(C)CC1=Cc2ccccc2Oc2ccccc21	/	/	.	/	/	/	/	/	/	/	/
